Data published in publication PMC4336329 (PLoS ONE, 2015).
About 14,000 (4.5%) of roughly 310,000 compounds showed an effect of 50% or more. The effect is printed as a negative number. This excerpt belongs to a sample that is enriched for strong results.

molecular target: human ether-à-go-go-related gene (hERG) potassium channel (human, UniProt Q12809); test: primary screen, population patch clamp on CHO cells stably expressing hERG; higher = less effect of the substance
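Note: peak tail current of the secondary pulse compared with the same well before compound.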

Chain of human ether-à-go-go-related gene (hERG) potassium channel (Q12809 whole entry, looked up): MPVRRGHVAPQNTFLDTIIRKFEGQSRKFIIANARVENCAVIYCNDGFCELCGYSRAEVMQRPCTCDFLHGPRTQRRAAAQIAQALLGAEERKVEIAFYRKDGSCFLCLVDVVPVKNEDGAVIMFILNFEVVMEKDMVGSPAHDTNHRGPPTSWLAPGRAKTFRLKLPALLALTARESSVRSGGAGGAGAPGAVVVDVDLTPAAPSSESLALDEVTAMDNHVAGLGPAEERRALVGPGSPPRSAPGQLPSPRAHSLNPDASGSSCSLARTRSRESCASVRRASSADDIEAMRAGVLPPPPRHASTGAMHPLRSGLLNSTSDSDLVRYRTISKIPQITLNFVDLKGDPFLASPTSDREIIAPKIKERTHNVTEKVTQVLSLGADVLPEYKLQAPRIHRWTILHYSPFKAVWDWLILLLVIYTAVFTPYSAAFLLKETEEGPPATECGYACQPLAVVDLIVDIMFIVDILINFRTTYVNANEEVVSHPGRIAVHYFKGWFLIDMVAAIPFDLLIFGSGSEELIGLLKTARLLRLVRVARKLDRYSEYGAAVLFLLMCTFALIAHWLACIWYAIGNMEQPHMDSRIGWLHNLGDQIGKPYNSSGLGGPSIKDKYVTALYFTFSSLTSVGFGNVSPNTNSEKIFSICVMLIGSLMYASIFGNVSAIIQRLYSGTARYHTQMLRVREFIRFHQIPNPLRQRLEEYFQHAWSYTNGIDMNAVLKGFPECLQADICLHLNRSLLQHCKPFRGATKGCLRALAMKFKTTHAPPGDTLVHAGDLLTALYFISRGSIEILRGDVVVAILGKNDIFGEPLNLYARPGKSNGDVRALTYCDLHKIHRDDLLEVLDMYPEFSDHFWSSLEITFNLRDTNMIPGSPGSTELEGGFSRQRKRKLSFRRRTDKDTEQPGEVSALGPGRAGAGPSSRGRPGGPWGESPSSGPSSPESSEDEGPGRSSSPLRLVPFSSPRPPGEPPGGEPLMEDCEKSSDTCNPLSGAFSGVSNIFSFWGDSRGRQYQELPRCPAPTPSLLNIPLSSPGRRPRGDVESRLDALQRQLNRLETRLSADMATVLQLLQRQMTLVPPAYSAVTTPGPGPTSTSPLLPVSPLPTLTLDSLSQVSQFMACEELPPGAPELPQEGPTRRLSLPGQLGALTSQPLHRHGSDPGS

| Compound | hERG current change (%, negative = inhibition) at 10uM [%] |
| --- | --- |
| COCCn1c(=S)[nH]c2cc(C(=O)N(CCO)Cc3ccccc3)ccc2c1=O | 4.32 |
| Cc1nc2ncnn2c(Nc2ccc3c(c2)OCO3)c1Cc1ccccc1 | -55.1 |
| Cc1ccccc1NC(=O)Cc1nc(COC(=O)c2ccc(Cl)c(S(N)(=O)=O)c2)cs1 | -60.9 |
| CCOC(=O)C1(CCOc2ccccc2)CCN(Cc2ccc(O)c(Cl)c2)CC1 | -53 |
| CCN1CCN(c2cc(C)c3cc(NC(=O)c4cnccn4)ccc3n2)CC1 | -16.2 |
| COc1ccc2[nH]c(=O)c(CN(c3ccccc3)S(=O)(=O)c3ccccc3)cc2c1 | 11.2 |
| O=C(O)c1ccc(N2C(=O)CC(N3CCC(c4nc5ccccc5[nH]4)CC3)C2=O)cc1 (stereo not drawn) | 4.95 |
| Cc1ccc(-c2cc(C(=O)NCCCn3ccnc3)c3ccccc3n2)s1 | -70.9 |
| COCCN=c1scc(C)n1/N=C/C1CC2C=CC1C2 (stereo not drawn) | -55 |
| CCCn1c(SCCC(=O)O)nc2ccccc21 | 8.62 |
| O=[N+]([O-])c1ccc2cn(-c3ccccc3)nc2c1 | -0.226 |
| O=C(OCCN=C1NS(=O)(=O)c2ccccc21)C1CC(=O)N(c2ccc(Cl)cc2)C1 (stereo not drawn) | -7.04 |
| CCOC(=O)c1cnc2c(CC)cccc2c1NCCN1CCOCC1 | -44.4 |
| CCN(CC)C(=O)C1CCCN(Cc2ccc3c(c2)OCO3)C1 (stereo not drawn) | 10 |
| CC(C)n1cc(CN2CCC(Oc3ccc(C(=O)N4CCCC4)cc3)CC2)cn1 | -9.96 |
| CN(C)CCNc1ncnc2c1sc1nc(N3CCCC3)c3c(c12)CC(C)(C)OC3 | -20.4 |
| O=C(CN1C(=O)C(c2ccc(F)cc2)=NC12CCCC2)Nc1ccc(F)cc1 | -5.39 |
| CCOC(=O)C(C(=O)OCC)C1CCS(=O)(=O)C1 (stereo not drawn) | 14.4 |
| CC1=C(C(=O)OCCc2ccccc2)C(c2ccsc2)NC(=O)N1C (stereo not drawn) | -10.9 |
| COc1cccc(CN(C)C(=O)c2ccccc2Sc2ccccc2C#N)c1 | -13.4 |
| COc1ccc(C(=O)NC2CCN(C(=S)NCc3ccco3)CC2)cc1 | -29.6 |
| CC1(C)NC(=O)N(CCOc2ccc([N+](=O)[O-])cc2)C1=O | -37.6 |
| O=C(c1ccc(-n2cncn2)c([N+](=O)[O-])c1)N1CCN(c2cccc(Cl)c2)CC1 | -68.5 |
| COc1cc(/C=C2/C(=O)ON=C2C)ccc1OCc1ccccc1F | 2.22 |

| Compound | hERG current change (%, negative = inhibition) at 10uM [%] |
| --- | --- |
| Br.CCn1c(=N)n(CC(=O)C(C)(C)C)c2ccccc21 | -21.1 |
| CCOC(=O)CSc1ncnc2c(C(=O)OCC)c3n(c12)CCC3 | -62.6 |
| CCc1ccc2[nH]c(=O)c(CN(CCN3CCCC3)C(=O)NC3CCCCC3)cc2c1 | -40.9 |
| Cc1cc(N2CCN(C)CC2)nc2ccc(NC(=S)N3CCOCC3)cc12 | -15.4 |
| CCOC(=O)c1c(CN2CCCCC2)oc2ccc(OC)cc12 | -61.6 |
| O=C(NCc1ccco1)NC12CC3CC(CC(C3)C1)C2 | 14.5 |
| CC(=O)c1ccc(S(=O)(=O)N(C)CC(=O)Nc2ccc(C)cc2)cc1 | -0.949 |
| NS(=O)(=O)c1ccc(CNC(=O)CSc2ccccc2)cc1 | 14.5 |
| CCc1ccc(NC(=O)CN2CC(c3ccccc3)CC2=O)cc1 (stereo not drawn) | -27.6 |
| COc1cc(/C=C/c2ccc(O)cc2)cc(OC)c1 | -2.2 |
| CCc1ccc(Nc2n[n+](-c3ccccc3)c(-c3ccc(SC)cc3)s2)cc1.[Cl-] | -2.72 |
| CCC(=O)N1CCN(c2ccc(NC(=O)COc3cccc(C)c3C)cc2)CC1 | -12 |
| Br.COC(=O)c1ccc(OCCN2C3=NCCN3c3ccccc32)cc1 | -68.7 |
| CCOC(=O)c1[nH]c2ccc(F)cc2c1N=C(C)N(CC)CC | -55.4 |
| COc1ccc(-c2c(C#Cc3ccsc3)c3cc(-c4ccc5[nH]ccc5c4)ccc3n2C)cc1 | 24.1 |
| O=C(CC1N=C2c3ccccc3N=C(SCc3ccc(F)cc3)N2C1=O)NCc1ccco1 (stereo not drawn) | -73.9 |
| COc1cc(CN2CCCC(CCC(=O)NCc3ccc(C)o3)C2)cc2c1OCO2 (stereo not drawn) | -59.9 |
| CNc1nc(C)c(C(=O)OCc2ccccc2)s1 | 15.9 |
| CCC(=O)Nc1sc2c(c1C(N)=O)CCN(C(C)=O)C2 | 10.7 |
| O=C(CN1CCN(c2cccc(C(F)(F)F)c2)CC1)N(C1CC1)C1CCS(=O)(=O)C1 (stereo not drawn) | -29.2 |
| c1ccc(Cn2cc(-c3ccccc3)cn2)cc1 | -2.61 |
| Cc1nn(Cc2ccccc2Cl)c(C)c1NC(=O)Cn1nc([N+](=O)[O-])c(Cl)c1C | 7.21 |
| CCc1ccccc1Nc1nc(-c2cccnc2)cs1 | -3.32 |
| CN1N=C(C(=O)N2CCCC(N3CCN(c4ccc(F)cc4)CC3)C2)CCC1=O (stereo not drawn) | 2.78 |
